Experimental data published in the supplement of paper PMC11732987, “Enantioselective OTUD7B fragment discovery through chemoproteomics screening and high-throughput optimisation” (Communications Chemistry, 2025).

target: PRPF8 (UniProt Q6P2Q9); test: log2 ratio of Biotin-Ahx-Ub-VS probe labelling (fragment/DMSO); higher = less target engagement (more negative = stronger competition), active = hit call of the paper (q ≤ 0.05, log2 ratio ≤ -1); conditions: compound concentration: 200 uM; treatment time: 3 h
Outline: (§1)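 HEK293T lysate (495 µg per sample, in Tris/CHAPS/IGEPAL buffer with protease inhibitors) was treated in triplicate with fragment at 200 µM or with DMSO for 3 h. It was then treated with Biotin-Ahx-Ub-VS (0.5 µM final) for 1 h. Labelled DUBs were NeutrAvidin-enriched, digested with LysC and trypsin, and run by diaPASEF LC-MS/MS. Spectronaut label-free quantities were global-median-normalised. Values are average log2 ratios fragment/DMSO by unpaired t-test, using proteins with ≥2 unique peptides.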

log2 ratio of Biotin-Ahx-Ub-VS probe labelling, inactive:
Cl.O=C(CCl)N1CCC(n2nc3ccccc3n2)CC1 0.224
Cc1cccc(C)c1NC(=O)CCl -0.0544
CCN(C(=O)CCl)C1CCS(=O)(=O)C1 (stereo not given) -0.167
Cl.O=C(CCl)N[C@H]1C[C@@H](n2cccn2)C1 0.13
Cc1ccc2nnc(CNC(=O)CCl)n2c1 0.153
O=C(CCl)Nc1ccc(N2CCCC2=O)cc1 0.162
Cl.O=C(CCl)NCc1ccnc(Oc2ccccc2F)c1 -0.054
O=C(CCl)N1CCC(S(=O)(=O)c2ccc(F)cc2)CC1 -0.03
Cl.O=C(CCl)N1CCn2ncc(O)c2C1 0.218
Cc1cccc(NC(=O)CCl)c1C 0.0787
CCN(C(=O)CCl)C1CCCCC1 -0.0683
O=C(CCl)NC1(c2ccc3c(c2)OCCO3)CCCC1 -0.154
O=C(CCl)N1CCN(C(=O)Nc2ccccc2)CC1 -0.00577
O=C(CCl)NC(Cn1ccccc1=O)c1ccccc1 (stereo not given) -0.224
CC1CCc2onc(CNC(=O)CCl)c2C1 (stereo not given) -0.225
O=C(CCl)N1CCCCCC1c1ncon1 (stereo not given) -0.173
Cc1cccc(N(CCC#N)C(=O)CCl)c1C 0.241
O=C(CCl)Nc1ccccc1C(F)(F)F 0.155
Cc1ccccc1OCC(=O)N1CCN(C(=O)CCl)CC1 0.281
CN(C)C(=O)c1ccc(CNC(=O)CCl)cc1 -0.0967
Cl.Cn1cnc2cc(CNC(=O)CCl)ccc21 0.126
N#Cc1ccc(CNC(=O)CCl)cc1 -0.187
Cc1nc(CN2CCCN(C(=O)CCl)CC2)no1.Cl 0.0827
Cc1ccc(C)c(NC(=O)CCl)c1 -0.000105
Cc1cc(CC(C)NC(=O)CCl)n[nH]1 (stereo not given) -0.109
O=C(CCl)N1CCCN(C(=O)c2ccc(Cl)cc2)CC1 0.0935
Cl.O=C(CCl)NCCN1CCc2ccccc21 0.014
CC1(NC(=O)CCl)CCS(=O)(=O)C1 (stereo not given) -0.0055
N#Cc1ccc(Cl)cc1NC(=O)CCl 0.00848
O=C(CCl)N1CCCC1c1ccsc1 (stereo not given) 0.0505
O=C(CCl)NCc1ccc(N2CCOCC2)nc1 -0.0538
O=C(CCl)NCc1cccc(F)c1 -0.208
COc1ccccc1C(C)NC(=O)CCl (stereo not given) -0.14
COc1ccc(Cl)cc1NC(=O)CCl -0.0117
O=C(CCl)N1CCC(c2nc3ccccc3o2)CC1 -0.0832

target: T1, PSMD7 (UniProt P51665); test: as above; conditions: compound concentration: 200 uM; treatment time: 3 h
T1 sequence (whole entry): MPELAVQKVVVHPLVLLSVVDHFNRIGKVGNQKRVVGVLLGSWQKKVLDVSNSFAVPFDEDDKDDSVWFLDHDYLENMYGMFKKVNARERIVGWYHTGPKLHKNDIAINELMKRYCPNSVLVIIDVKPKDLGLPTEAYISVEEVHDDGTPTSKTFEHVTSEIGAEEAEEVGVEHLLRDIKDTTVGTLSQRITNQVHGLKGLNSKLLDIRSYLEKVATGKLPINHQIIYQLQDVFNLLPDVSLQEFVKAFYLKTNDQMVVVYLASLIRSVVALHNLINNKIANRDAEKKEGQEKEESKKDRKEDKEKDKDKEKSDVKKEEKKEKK
Outline: as §1

log2 ratio of Biotin-Ahx-Ub-VS probe labelling, inactive:
Cl.O=C(CCl)N1CCC(n2nc3ccccc3n2)CC1 -0.494
Cc1cccc(C)c1NC(=O)CCl -0.245
CCN(C(=O)CCl)C1CCS(=O)(=O)C1 (stereo not given) -0.00588
Cl.O=C(CCl)N[C@H]1C[C@@H](n2cccn2)C1 0.118
Cc1ccc2nnc(CNC(=O)CCl)n2c1 0.238
O=C(CCl)Nc1ccc(N2CCCC2=O)cc1 -0.145
Cl.O=C(CCl)NCc1ccnc(Oc2ccccc2F)c1 -0.0622
O=C(CCl)N1CCC(S(=O)(=O)c2ccc(F)cc2)CC1 -0.129
Cl.O=C(CCl)N1CCn2ncc(O)c2C1 -0.249
Cc1cccc(NC(=O)CCl)c1C -0.631
CCN(C(=O)CCl)C1CCCCC1 0.00413
O=C(CCl)NC1(c2ccc3c(c2)OCCO3)CCCC1 -0.208
O=C(CCl)N1CCN(C(=O)Nc2ccccc2)CC1 0.0846
O=C(CCl)NC(Cn1ccccc1=O)c1ccccc1 (stereo not given) -0.094
CC1CCc2onc(CNC(=O)CCl)c2C1 (stereo not given) -0.0595
O=C(CCl)N1CCCCCC1c1ncon1 (stereo not given) -0.174
Cc1cccc(N(CCC#N)C(=O)CCl)c1C 0.0381
O=C(CCl)Nc1ccccc1C(F)(F)F -0.0779
Cc1ccccc1OCC(=O)N1CCN(C(=O)CCl)CC1 0.113
CN(C)C(=O)c1ccc(CNC(=O)CCl)cc1 -0.0924
Cl.Cn1cnc2cc(CNC(=O)CCl)ccc21 -0.0706
N#Cc1ccc(CNC(=O)CCl)cc1 -0.28
Cc1nc(CN2CCCN(C(=O)CCl)CC2)no1.Cl 0.166
Cc1ccc(C)c(NC(=O)CCl)c1 -0.209
Cc1cc(CC(C)NC(=O)CCl)n[nH]1 (stereo not given) -0.276
O=C(CCl)N1CCCN(C(=O)c2ccc(Cl)cc2)CC1 -0.253
Cl.O=C(CCl)NCCN1CCc2ccccc21 -0.0696
CC1(NC(=O)CCl)CCS(=O)(=O)C1 (stereo not given) 0.0653
N#Cc1ccc(Cl)cc1NC(=O)CCl -0.0625
O=C(CCl)N1CCCC1c1ccsc1 (stereo not given) -0.39
O=C(CCl)NCc1ccc(N2CCOCC2)nc1 -0.249
O=C(CCl)NCc1cccc(F)c1 -0.138
COc1ccccc1C(C)NC(=O)CCl (stereo not given) -0.451
COc1ccc(Cl)cc1NC(=O)CCl -0.241
O=C(CCl)N1CCC(c2nc3ccccc3o2)CC1 -0.495
